Here are results for 44 compounds from article PMC4336329 (PLoS ONE, 2015).

Hit rate of the full screen: of about 310,000 compounds, about 14,000 (4.5%) showed an effect of 50% or more. Effects have a minus sign here. What follows is part of a selection rich in strong results, with near analogues and random picks from the rest.
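Further: peak tail current of the secondary pulse compared with the same well before compound.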

In the assay the target is human ether-à-go-go-related gene (hERG) potassium channel (human, UniProt Q12809). As to the kind of experiment: primary screen, population patch clamp on CHO cells stably expressing hERG; higher = less effect of the substance.
Sequence of human ether-à-go-go-related gene (hERG) potassium channel (Q12809 whole entry, looked up): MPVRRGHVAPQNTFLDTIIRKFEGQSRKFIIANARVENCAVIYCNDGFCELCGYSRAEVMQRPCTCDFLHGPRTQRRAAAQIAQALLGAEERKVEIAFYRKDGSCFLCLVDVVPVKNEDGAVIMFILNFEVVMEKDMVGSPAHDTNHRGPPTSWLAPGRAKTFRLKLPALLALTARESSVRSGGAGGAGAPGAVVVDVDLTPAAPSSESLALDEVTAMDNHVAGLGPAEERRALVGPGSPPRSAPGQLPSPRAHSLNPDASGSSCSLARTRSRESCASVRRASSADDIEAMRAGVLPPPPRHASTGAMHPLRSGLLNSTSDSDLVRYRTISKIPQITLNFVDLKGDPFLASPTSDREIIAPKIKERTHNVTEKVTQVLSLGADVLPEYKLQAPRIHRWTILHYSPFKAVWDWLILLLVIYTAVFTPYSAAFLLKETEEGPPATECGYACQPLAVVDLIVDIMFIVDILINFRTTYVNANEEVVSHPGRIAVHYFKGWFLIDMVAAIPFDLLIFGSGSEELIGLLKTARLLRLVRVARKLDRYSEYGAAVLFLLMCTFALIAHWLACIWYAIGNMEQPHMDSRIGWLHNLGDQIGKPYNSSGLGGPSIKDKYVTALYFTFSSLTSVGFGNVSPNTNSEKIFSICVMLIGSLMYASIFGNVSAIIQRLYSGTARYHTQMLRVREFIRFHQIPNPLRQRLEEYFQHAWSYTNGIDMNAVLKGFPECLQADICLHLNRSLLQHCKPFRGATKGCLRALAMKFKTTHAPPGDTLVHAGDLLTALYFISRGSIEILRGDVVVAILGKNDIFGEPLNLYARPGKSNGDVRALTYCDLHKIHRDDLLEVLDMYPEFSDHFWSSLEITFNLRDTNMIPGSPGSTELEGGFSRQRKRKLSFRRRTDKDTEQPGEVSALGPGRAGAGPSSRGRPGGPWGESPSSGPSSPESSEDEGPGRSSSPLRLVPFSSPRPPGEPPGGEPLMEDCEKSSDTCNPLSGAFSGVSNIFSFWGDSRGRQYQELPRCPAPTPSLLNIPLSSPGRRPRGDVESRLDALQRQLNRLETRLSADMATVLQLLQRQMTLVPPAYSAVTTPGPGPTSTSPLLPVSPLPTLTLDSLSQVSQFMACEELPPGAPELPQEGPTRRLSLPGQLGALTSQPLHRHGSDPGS
As for `O=C(CCN1CCN(Cc2ccccc2)CC1)NNC(=O)Nc1cccc(Cl)c1`, the “hERG current change (%, negative = inhibition) at 10uM” value is -47%.

As for `O=C(NC1=NCCS1)c1ccc(Cl)c(S(=O)(=O)N2CCCCC2)c1`, the “hERG current change (%, negative = inhibition) at 10uM” value is -2.52%.

On to `CN(C)S(=O)(=O)c1cccc(-c2nn(-c3ccccc3)cc2/C=C(/C#N)C(=O)NCc2ccco2)c1`, for which the “hERG current change (%, negative = inhibition) at 10uM” value is -26.9%.

For the compound `CCc1ccccc1NC(=S)N(Cc1cccnc1)Cc1ccco1`, the “hERG current change (%, negative = inhibition) at 10uM” value is listed as -18.8%.

Consider `O=C(c1c(F)cccc1F)N1CCN(CCOc2ccccc2)CC1`, for which the “hERG current change (%, negative = inhibition) at 10uM” value was -8.2%.

Take `O=C(NNC(=O)c1cc(-c2ccc(Cl)cc2Cl)nc2ccccc12)Nc1ccccc1`: the “hERG current change (%, negative = inhibition) at 10uM” value was 1.72%.

`CCC1CCCCN1CCCNC(=O)Cn1ncc2c(C)n(Cc3ccccc3Cl)c(C)c2c1=O` (centres unmarked): the “hERG current change (%, negative = inhibition) at 10uM” value is recorded as -14.6%.

Take `COc1ccc(C(=O)NC(=S)Nc2ccc(N3CCN(C(C)=O)CC3)cc2)cc1[N+](=O)[O-]`: the “hERG current change (%, negative = inhibition) at 10uM” value turned out to be -2.14%.

Consider `CCN(CC1CCCN(CCc2cccc(OC)c2)C1)C(=O)C=C(C)C` (centres unmarked), for which the “hERG current change (%, negative = inhibition) at 10uM” value is recorded as -61.1%.

With `CN1CCC(NCCC(c2ccc(F)cc2)c2ccc(Cl)cc2)CC1` (centres unmarked), the “hERG current change (%, negative = inhibition) at 10uM” value was -71.5%.

Turning to `CC(C)(CN1CCCCC1)NS(=O)(=O)c1ccc(Cl)cc1`, the “hERG current change (%, negative = inhibition) at 10uM” value is -13.4%.

With `O=C(CSc1nc2ccccc2[nH]1)NCCc1ccc(Cl)cc1`, the “hERG current change (%, negative = inhibition) at 10uM” value is -20.9%.

For the compound `Cc1noc(C)c1COc1cccc(C(=O)Nc2ccccc2)c1`, the “hERG current change (%, negative = inhibition) at 10uM” value is on record as -7.11%.

For `O=C(O)CCC(=O)N1N=C(c2ccc(Br)cc2)CC1c1ccc(Br)cc1` (centres unmarked), the “hERG current change (%, negative = inhibition) at 10uM” value is listed as 20.6%.

As to `Cn1c(SCCC(=O)O)nnc1-c1ccncc1`, the “hERG current change (%, negative = inhibition) at 10uM” value was 1.73%.

Regarding `CCc1ccc(-c2nc(CN3CCC(C(=O)N4CCN(c5ccccc5)CC4)CC3)c(C)o2)cc1`, the “hERG current change (%, negative = inhibition) at 10uM” value is -71.3%.

With `COc1ccc2c(c1)O[C@@H](c1cccc(C(F)(F)F)c1)[C@H](OC(=O)NCCc1ccc(OC)c(OC)c1)C2=O`, the “hERG current change (%, negative = inhibition) at 10uM” value is -0.231%.

For the compound `CC1CCC(NC(=O)c2nn(C)c3c2CSc2ccccc2-3)CC1` (centres unmarked), the “hERG current change (%, negative = inhibition) at 10uM” value is recorded as 3.11%.

As for `COCCC(=O)N1CCC(n2nccc2NC(=O)CCc2ccccc2)CC1`, the “hERG current change (%, negative = inhibition) at 10uM” value worked out at 14.2%.

Turning to `Cn1c(=O)cc2c3c(c(N4CCCCC4)ccc31)C(=O)c1ccccc1-2`, the “hERG current change (%, negative = inhibition) at 10uM” value is -63.2%.

On to `Cc1cc(Br)ccc1NC(=O)CN(C)C(=O)CCSc1ccc(F)cc1`, for which the “hERG current change (%, negative = inhibition) at 10uM” value is on record as 0.468%.

As for `CCCS(=O)(=O)c1nc(S(=O)(=O)c2ccc(C)cc2)c(NCCCn2ccnc2)s1`, the “hERG current change (%, negative = inhibition) at 10uM” value was -29.6%.

For `CCOC(=O)C1(Cc2ccccc2Cl)CCN(C(=O)c2cnccn2)CC1`, the “hERG current change (%, negative = inhibition) at 10uM” value was found to be -20.2%.

Turning to `CCOC(=O)c1cnc2ccc(OCC)cc2c1NCc1cccnc1.Cl`, the “hERG current change (%, negative = inhibition) at 10uM” value is listed as -77.4%.

`O=C(O)C1CC(c2ccccc2)=Nc2ccccc2S1` (centres unmarked): the “hERG current change (%, negative = inhibition) at 10uM” value was 1.43%.

As to `Cc1ccc(C(=O)NCc2ccco2)cc1Br`, the “hERG current change (%, negative = inhibition) at 10uM” value came out at -11.5%.

Turning to `N=c1c(C(=O)NCc2ccco2)cc2c(=O)n3ccccc3nc2n1C1CCCC1`, the “hERG current change (%, negative = inhibition) at 10uM” value is on record as -77%.

For the compound `O=C1C2C3C=CC(C3)C2C(=O)N1c1ccc(-c2nc3ccccc3o2)cc1` (centres unmarked), the “hERG current change (%, negative = inhibition) at 10uM” value amounted to 15.6%.

`CS(=O)(=O)Nc1ccc(C(=O)NCc2ccccn2)cc1`: the “hERG current change (%, negative = inhibition) at 10uM” value is 0.863%.

As for `CN(CC(=O)Nc1cccc(F)c1)C(=O)c1cn2ccccc2n1`, the “hERG current change (%, negative = inhibition) at 10uM” value was found to be -5%.

On to `CCC(C)NC(=O)CSC1=Nc2ccccc2C2=NC(CC(=O)NCc3ccc(F)cc3)C(=O)N12` (centres unmarked), for which the “hERG current change (%, negative = inhibition) at 10uM” value is -11.4%.

Regarding `CS(=O)(=O)Nc1cccc(C2=NN(S(=O)(=O)c3ccccc3)C(c3ccco3)C2)c1` (centres unmarked), the “hERG current change (%, negative = inhibition) at 10uM” value worked out at -29.9%.

As to `COc1ccccc1/C=C/CN1CCN(Cc2ccc(F)cc2)C(CCO)C1` (centres unmarked), the “hERG current change (%, negative = inhibition) at 10uM” value was -51%.

Consider `CCCN(CCC)CCCNC(=S)Nc1ccc2nc(N3CCCC3)cc(C)c2c1`, for which the “hERG current change (%, negative = inhibition) at 10uM” value was -60.4%.

As to `Nc1nc(N)nc(-c2cc(C(F)(F)F)ccc2Cl)n1`, the “hERG current change (%, negative = inhibition) at 10uM” value amounted to 11.9%.

Regarding `Cn1c(SCC(=O)Nc2ccc3c(c2)OCCO3)nnc1-c1ccco1`, the “hERG current change (%, negative = inhibition) at 10uM” value is on record as 8.89%.

Turning to `CCOC(=O)c1cc([N+](=O)[O-])sc1N`, the “hERG current change (%, negative = inhibition) at 10uM” value is reported as 2.1%.

`Cc1ccc(C)c(NC(=S)N2CCC(NC(=O)C3CCCCC3)CC2)c1`: the “hERG current change (%, negative = inhibition) at 10uM” value is recorded as 4.41%.

Turning to `Cc1ccc(NC(=O)COC(=O)c2cc(=O)c3ccccc3o2)cc1F`, the “hERG current change (%, negative = inhibition) at 10uM” value is listed as 12.9%.

Take `O=C(CSc1nc(-c2ccccc2)nc2ccc(F)cc12)Nc1cccc(C(=O)O)c1`: the “hERG current change (%, negative = inhibition) at 10uM” value was 2.54%.

In the case of `CC1CCN(CC(CS(=O)(=O)c2ccc([N+](=O)[O-])cc2)N2CCC(C)CC2)CC1` (centres unmarked), the “hERG current change (%, negative = inhibition) at 10uM” value is given as -62.1%.

Consider `Oc1ccc(-c2[nH]ncc2-c2cccc3cccnc23)c(O)c1`, for which the “hERG current change (%, negative = inhibition) at 10uM” value was 32.1%.

Take `CCc1cc(C(=O)c2ccc(OC)cc2)c(NC(=O)CN2CCN(C)CC2)s1`: the “hERG current change (%, negative = inhibition) at 10uM” value was -71.3%.

In the case of `CN1C(=O)c2ccc(NC(=O)CCS(=O)(=O)c3ccccc3)cc2C1=O`, the “hERG current change (%, negative = inhibition) at 10uM” value is -3.01%.
